PubChem BioAssay (Tox21)
Where “and” joins values, the source holds several entries; their conditions need not be identical. Identical values can stand only once. Results filed as inconclusive are left out. Where a call stands in place of a potency, no number is given. Calls of active or inactive are those of the source. Calls come from the whole dose curve; as a rule, active = well fitted cell-killing curve with a large enough effect in the repeat runs; inconclusive = weak or mixed curves, or effect the other way; inactive = flat fitted curve, though single readings scatter.

Test: qHTS assay to identify small molecule antagonists of the androgen receptor (AR) signaling pathway using the MDA cell line in the presence of 0.5 nM R1881 - cell viability counter screen (AID 1259242); note: nearly all actives have a fitted effect of over 45% in size
Settings: MDA-kb2 viability, CellTiter-Fluor protease fluorescence, 16 h; series mostly up to 92.4 µM
Excerpt: U.S. Tox21 Program National Center for Advancing Translational Sciences [NCATS] NIH Chemical Genomics Center [NCGC] U.S. Environmental Protection Agency [EPA] National Institutes of Environmental Health Sciences [NIEHS] National Toxicology Program [NTP] U.S. Food and Drug Administration [FDA] Tox21 Assay Overview: Androgen receptor (AR) is an important member of the nuclear receptor family. Its signaling plays a critical role in AR-dependent prostate cancer and other androgen related diseases. Considerable attention has been given in the past decades to develop methods to study and screen for the environmental chemicals that have the potential to interfere with metabolic homeostasis, reproduction, developmental and behavioral functions. Therefore AR binding assay for screening androgen antagonists can be used to identify potential endocrine disruptors. MDA-kb2 cells (from ATCC, deposited by Wilson et al.) were used to screen for AR inhibitors against Tox21 compound libraries. These cells are human breast carcinoma cells that were stably transfected with a luciferase reporter gene under control of the MMTV promoter that contains response elements for both androgen receptor (AR) and glucocorticoid receptor (GR). The current screening for identification of AR inhibitors against Tox21 libraries used lower concentration of (0.5 nM) R1881 as a stimulator. The cytotoxicity of the Tox21 compound libraries against MDA-kb2 cell line was tested by measuring live-cell protease activity using CellTiter-Fluor assay in the same wells.
Tox21 Assay Protocol Summary: MDA-kb2 cells (cells cultured without CO2) were dispensed at 3,000 cells/well in 4 uL of culture medium into white wall/solid-bottom 1536-well plates (Corning Life Sciences, Corning, NY) using a Multidrop Combi (ThermoFisher Scientific, Waltham, MA) dispenser. After the assay plates were incubated at a 37C and 0% CO2 for 5 hr, 23 nL of compounds dissolved in DMSO, positive controls or DMSO only was transferred to the assay plate by a Pintool station (Kalypsys, San Diego, CA). The transfer of compounds was followed by the addition of 1 uL of 0.5 nM (final concentration) agonist (R1881)/culture medium using a Flying Reagent Dispenser (FRD, Aurora Discovery, San Diego, CA). The plates were incubated at 37C and 0% CO2 for 16 hr. For cytotoxicity assay, 1 uL of CellTiter-Fluor reagent (Promega Corporation, Madison, WI) was added to each well using the FRD and after 30 min incubation at 37C and 0% CO2, The fluorescence intensity was measured using ViewLux plate reader (PerkinElmer, Shelton, CT).
Potency is the fitted concentration of half-maximal effect.

| Structure (SMILES) | Potency |
| --- | --- |
| OCCC(O)CO (stereo not given) | inactive |
| CCN=c1cc2oc3cc(NCC)c(C)cc3c(-c3ccccc3C(=O)OCC)c-2cc1C | 965 nM (active) and 864 nM (active) |
| Clc1cccnc1 | inactive |
| CCCCOCC | inactive |
| CCCC(=O)OCC(COC(=O)CCC)OC(=O)CCC | inactive |
| Cc1c(-c2ccc(O)cc2)n(Cc2ccc(OCCN3CCCCCC3)cc2)c2ccc(O)cc12 | 29.8 µM (active) |
| O=C(O)c1cccc(Cl)n1 | inactive |
| COc1cccc(CCc2ccccc2OCC(CN(C)C)OC(=O)CCC(=O)O)c1 (stereo not given) | inactive |
| CC(=O)C=O | inactive |
| CCOC(=O)[C@@](C)(N)Cc1ccc(O)c(O)c1 | inactive |
| COCC(=O)O[C@]1(CCN(C)CCCc2nc3ccccc3[nH]2)CCc2cc(F)ccc2[C@@H]1C(C)C | 21.1 µM (active) |
| C=C(C)C(=O)OCCC[Si](Cl)(Cl)Cl | inactive |
| C=CC(=O)OCCN(CC)CC | inactive |
| CCN(CC)CCCN(c1ccccc1)C1Cc2ccccc2C1 | inactive |
| Cc1ccc2ccc3cccc4ccc1c2c34 | inactive |
| CSc1ccc2c(c1)N(CCC1CCCCN1C)c1ccccc1S2 (stereo not given) | 54.3 µM (active) |
| CC(C)=C1CC[C@@H](C)CC1=O | inactive |
| COc1cc(C(=O)NS(=O)(=O)c2ccccc2C)ccc1Cc1cn(C)c2ccc(NC(=O)OC3CCCC3)cc12 | inactive |
| C=CC(=O)OCC(O)COc1ccccc1 (stereo not given) | inactive |
| S=P(N1CC1)(N1CC1)N1CC1 | inactive |

| Structure (SMILES) | Potency |
| --- | --- |
| CC(COC(=O)c1ccccc1)OC(=O)c1ccccc1 (stereo not given) | inactive |
| c1cc(OCC2CO2)cc(OCC2CO2)c1 (stereo not given) | inactive |
| C/C=C/C=N/NC(=O)c1ccncc1 | inactive |
| COC(=O)CC#N | inactive |
| Nc1ncnc2c1ncn2[C@@H]1O[C@H](COP(=O)(O)O)[C@@H](O)[C@H]1O | inactive |
| C/C=C/C(=O)C1=C(C)CCCC1(C)C | inactive |
| CCCCCCCCCCCCN(CCO)CCO | 60.9 µM (active) |
| Cc1ccc(CCn2c3c(c4cc(Cl)ccc42)CN(C)CC3)cn1 | inactive |
| CS(C)(=O)=O | inactive |
| O=C(O)Cc1ccc(OCCNC[C@H](O)c2ccccc2)cc1 | inactive |
| CCC(C)C(=O)OC (stereo not given) | inactive |
| NCCCCCCNCCCCCCN | inactive |
| C=C(C)CCCC | inactive |
| CCOC(=O)N1CCC(=C2c3ccc(Cl)cc3CCc3cccnc32)CC1 | inactive |
| CO[Si](CCCNCCNCCN)(OC)OC | inactive |
| CC1=CP(=O)(c2ccccc2)CC1 (stereo not given) | inactive |
| CC1=C(/C=C/C(C)=C/C=C/C(C)=C\C=O)C(C)(C)CCC1 | inactive |
| OCCCc1cccnc1 | inactive |
| OCCN1CN(CCO)CN(CCO)C1 | inactive |
| CSc1c(Cl)c(Cl)c(Cl)c(Cl)c1Cl | inactive |
